Screens deposited in PubChem BioAssay by several laboratories.
In the library only some 4.6% were active in any assay of this set; here they are far more common.
SKKanGAS inh = blocks kanamycin growth of S. pyogenes SKKanGAS strain | BacTiter-Glo, 6 h | 300,000 compounds, 1.3% hits | inhibition, % at 7.5 µM | AID 1662;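 active = mean replicate score, as percent of positive control median, at least 50; inconclusive = mean below 50 but one replicate at or above 50; inactive = mean and every replicate below 50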;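 also: strain carries kanamycin resistance gene driven by streptokinase promoter and grows in 40 µg/ml kanamycin; loss of luminescence reflects streptokinase promoter inhibition or plain growth inhibition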
tim10-1 inh = tim10-1 yeast growth inhibition; 330,000 compounds, 2.2% hits; inhibition, % at 20 µM; AID 463190; S. cerevisiae tim10-1 ts strain growth, BacTiter-Glo, 24 h;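 active = inhibition of at least 40%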;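 also: mutant grown at 25 °C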
TIM10 inh = growth inhibitors of TIM10 yeast strain; S. cerevisiae TIM10 strain growth, BacTiter-Glo luminescence, 24 h; inhibition, % at 10 µM; 330,000 compounds, 1.4% hits; AID 463195;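 active = inhibition of 40% or more at the single tested concentration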;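 also: wild-type TIM10 isogenic control strain grown at permissive 25 °C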
tim23-1 inh = growth inhibitors of tim23-1 mutant yeast. AID 463212. inhibition, % at 20 µM. 330,000 compounds, 1.3% hits. S. cerevisiae tim23-1 growth, BacTiter-Glo luminescence, 24 h;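 active = growth inhibition of the mutant yeast at or above 50%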;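 also: temperature-sensitive mutant grown at 25 °C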
NALP3 yeast inh = NALP3 inhibition in yeast | inhibition, % at 10 µM | AID 2825 | Yeast reconstituted NLRP3/ASC/caspase-1, beta-gal luminescence, 24 h | 330,000 compounds, 0.39% hits;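 active = inhibition of 50% or more; inactive = inhibition below 50%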
NALP3 yeast conf = confirmation of NALP3 inhibitors in yeast | 1,300 compounds, 81% hits | shares compounds with NALP3 yeast inh | yeast expressing human NALP3, luminescence | AID 435006 | inhibition, % at 10 µM; in the data active = inhibition above about 48%
Casp1 ASC ctr = active in yeast caspase-1-ASC counter-screen for NALP3 inhibitors; shares compounds with NALP3 yeast inh; yeast expressing Caspase-1-ASC, luminescence counter screen; inhibition, % at 10 µM; 1,000 compounds, 66% hits; AID 488784
NALP3 yeast rt = yeast NALP3 inhibition, confirmed on retest; yeast expressing human NALP3, luminescence read-out; 1,000 compounds, 53% hits; AID 488794; inhibition, % at 10 µM; shares compounds with NALP3 yeast inh
Numbers stand for hits; – = inactive; ? = inconclusive; · = no result shown. Rule as the data show it, unless noted: active = inhibition above about 50%; inactive = the rest.

SMILES | SKKanGAS inh | tim10-1 inh | TIM10 inh | tim23-1 inh | NALP3 yeast inh | NALP3 yeast conf | Casp1 ASC ctr | NALP3 yeast rt
CCOc1ccc(C2=NNC(c3cccs3)=Nc3ccc(OC)cc32)cc1OCC | – | – | – | – | – | · | · | ·
Cc1csc(Nc2ccccc2C(F)(F)F)n1 | – | – | – | – | – | · | · | ·
O=C(Cc1cccc(Cl)c1)Nc1ccc(Br)cc1 | – | – | – | – | 54.2 | – | 57.4 | –
CCOc1ncnc2c1[nH]c1ccccc12 | – | – | – | – | 61 | 82 | · | ·
Cc1c(NC(=S)NC(=O)c2sc3ccccc3c2Cl)cccc1C(=O)O | – | – | – | – | – | · | · | ·
O=C(COc1ccc(Br)cc1Br)NC1CCCC1 | – | – | – | – | 61.9 | 56.4 | 53.4 | –
COC(=O)C1Cc2ccccc2CN1S(=O)(=O)c1ccc(F)cc1 (configuration not stated) | – | – | – | – | – | · | · | ·
O=C(CSc1nnc(-c2cccs2)o1)c1cccs1 | – | – | – | – | – | · | · | ·
CN(C)c1ccc(/C=C(\C#N)c2ccccn2)cc1 | – | – | – | – | 51.2 | – | · | ·
COc1cccc(N(CC(=O)NCCSCc2ccc(Cl)cc2)S(C)(=O)=O)c1 | – | – | – | – | – | · | · | ·
CCOC(=O)Cc1csc(NC(=O)c2cccc(Cl)c2)n1 | – | – | – | – | 64 | 60 | 68 | 54
Cc1ccc2c(c1)C(CCN)C(=O)N2Cc1ccccc1 (configuration not stated) | – | – | – | – | 51 | 68 | 52 | 51
CCOc1ccc2[nH]c3nc(SCC(=O)NC4CC4)nnc3c2c1 | – | – | – | – | – | · | · | ·
CN(C)c1ncnc2sc(-c3ccccc3)cc12 | – | – | – | – | 65 | 75 | – | –
COc1ccc(S(=O)(=O)N2CCC3(CC2)OCCN3S(=O)(=O)c2ccc(OC)cc2)cc1 | – | – | – | – | – | · | · | ·
CCOC(=O)c1sc2nccc(N(C)C)c2c1N=CNOCc1ccccc1 | – | – | – | – | – | · | · | ·
Cc1ccc(NC(=O)COc2ccccc2C(=O)Nc2ccccc2)cc1Cl | – | – | – | – | – | · | · | ·
CN1CCN(C2=Cc3ccccc3Sc3cc(F)ccc32)CC1 | – | – | – | – | – | · | · | ·
CCOc1ccc(NC(=O)c2csc3c2CCCC3)cc1 | – | – | – | – | 52.4 | – | · | ·
Fc1ccccc1CSc1nnc(-c2cnccn2)n1Cc1ccco1 | – | – | – | – | – | – | · | ·
Cc1ccccc1-c1ccc(Nc2ccc(N3CCOCC3)cc2)nn1 | – | – | – | – | 63.7 | 73.7 | 59.5 | 61.5
CCNS(=O)(=O)c1ccc(NC(=O)c2ccc(Cn3cc(Br)cn3)o2)cc1 | – | – | – | – | – | · | · | ·
O=C(CCl)Nc1cc(-c2ccccc2)nn1-c1ccccc1 | – | – | – | – | 55.3 | 66.2 | 77.8 | 69.3
Cn1c(CC(=O)NNC(=O)c2cccnc2)nc2ccccc21 | · | – | – | – | – | · | · | ·
COc1cc(Cl)c(NS(=O)(=O)c2cc3[nH]c(=O)c(=O)[nH]c3cc2C)c(OC)c1 | – | – | – | – | – | · | · | ·
SMILES | SKKanGAS inh | tim10-1 inh | TIM10 inh | tim23-1 inh | NALP3 yeast inh | NALP3 yeast conf | Casp1 ASC ctr | NALP3 yeast rt
NCCc1nnc(SCC(=O)Nc2cccc(Cl)c2)o1 | – | – | – | – | 52 | 75 | 57 | 68
COc1ccc(NCCC(O)c2ccc(Cl)cc2)cc1 (configuration not stated) | – | – | – | – | 59.1 | 67.1 | – | –
CCOc1ccccc1N/C(=C(/C(Cl)=C(Cl)Cl)[N+](=O)[O-])n1cncn1 | · | – | – | – | – | · | · | ·
CCN(CC)C(=O)CSc1nnc(-c2cc(-c3ccc(Cl)cc3)nc3ccccc23)o1 | – | – | – | – | – | · | · | ·
Cc1ccc(/C=N/NC(=O)c2cccs2)s1 | – | – | – | – | – | · | · | ·
COc1cc(OC)cc(-c2cc3cc4c(cc3cn2)OCO4)c1 | · | – | – | – | 56 | 56 | – | –
NC(=O)c1cc([N+](=O)[O-])c(Cl)cc1NCc1cccnc1 | · | – | – | – | – | · | · | ·
COc1cc(/C=N/NC2=NCCCCC2)ccc1O | – | – | – | – | – | · | · | ·
Nc1cc(N2CCCCC2)c([N+](=O)[O-])cc1Cl | – | – | – | – | 50.5 | – | · | ·
O=C(Nc1nc2cc3c(cc2s1)OCO3)C1CCCCC1 | – | – | – | – | 56 | 64 | 56 | 53
COCCNC(=O)C1(C(F)(F)F)CC(CCCO)CCCO1 (configuration not stated) | – | – | – | – | – | · | · | ·
Cc1ccc([C@@H]2[C@@H]3C(=O)N(c4ccccc4)C(=O)[C@@H]3[C@]3(C)C(=O)N(Cc4ccc(-c5ccccc5)cc4)CC(=O)N23)o1 | – | – | – | – | – | · | · | ·
COc1cccc(NC(=O)c2cnn(-c3ccccc3)c2C)c1 | – | – | – | – | 51.1 | 59.0 | – | –
CC(C)(C)OC(=O)C[C@H]1C/C=C\C[C@@H](CC(=O)N(CCO)Cc2ccccc2)C(=O)N[C@@H](Cc2ccccc2)COC1=O | · | – | – | – | – | · | · | ·
CCN(CC)S(=O)(=O)c1ccc(C(=O)Nc2cc(C)cc(C)c2)cc1 | – | – | – | – | 50.6 | 51.6 | – | –
NCCC(=O)NCCc1cnc[nH]1 | · | – | – | – | 66 | 76 | 63 | 72
Cc1nn(-c2ccccc2)c(N2CCCC2)c1/C=N/NC(=S)Nc1cc(C(F)(F)F)ccc1Cl | – | – | – | – | – | · | · | ·
Nc1c(C(=O)CSc2nnc(Cc3ccccc3)o2)c(=O)[nH]c(=O)n1C1CC1 | · | – | – | – | – | · | · | ·
Cc1ccc(CNc2cnn(C34CC5CC(CC(C5)C3)C4)c(=O)c2Cl)cc1 | – | – | – | – | 53 | 49 | – | –
COc1ccc(C(=O)NNC(=S)NC(=O)c2cccs2)cc1 | 88.7 | – | – | – | 56.1 | 71.5 | – | –
O=C(COC(=O)c1ccncc1)Nc1cccc2ccccc12 | · | – | – | – | – | · | · | ·
CS/C(=N\S(=O)(=O)c1cccs1)Nc1cccc(Cl)c1C | – | – | – | – | – | – | · | ·
Cc1ccc(S(=O)(=O)NCC(=O)OCC(=O)Nc2ccc3c(c2)OCCO3)cc1 | · | – | – | – | – | · | · | ·
Fc1ccc2c(c1)C1OCCCC1C(c1ccccc1)N2 (configuration not stated) | – | – | – | – | 62 | – | · | ·
CCCSc1nnc(Sc2nnnn2-c2ccccc2)s1 | – | – | – | – | 58 | 66 | 60 | –
CCn1c(COc2ccc(C)cc2)nnc1SCc1ccc(C#N)cc1 | ? | – | – | – | 61.4 | 71.3 | 54.1 | –
COc1ccc(S(=O)(=O)N2CCN(c3nc(C)cc(C)n3)CC2)cc1 | – | – | – | – | 53.2 | 64.8 | 63.4 | 57.5
CC(C)Sc1nnc(NC(=O)CCc2ccccc2)s1 | – | – | – | – | – | · | · | ·
CC(C(=O)NCCC1=CCCCC1)c1ccc([N+](=O)[O-])cc1 (configuration not stated) | – | – | – | – | 51 | 61 | – | –
Cc1cccc(C(=O)Nc2scc(-c3ccc(Br)cc3)c2C(=O)O)c1 | 89 | – | – | – | 61 | 61 | – | –
